# From ChEMBL document CHEMBL3988442, “University of Dundee, Small-Polar-MMV Screening Library” (2021)
# Biological target: AMP-activated protein kinase, AMPK (Homo sapiens) (UniProt P54646+O43741+P54619+Q9UGJ0+Q9Y478+Q13131+Q9UGI9)
# Assay: AMP-dependent Kinase enzyme assay. An in vitro enzyme assay that detects ADP turnover that is directly proportional to AMPK activity. This uses naive AMPK that is activated during the assay with MK-8722
# Format: functional
# Parameters: scale not given: direction of the effect not stated beside the values
# Conditions: 30 µM
row,Compound,Percent Effect [%]
1,Cc1cc(N2CCCC2)nc(CNS(=O)(=O)Cc2ccccc2)n1,5.01
2,COc1ncccc1N(C)C(=O)Cn1cc(-c2ccccc2)nn1,-1.29
3,CS(=O)(=O)CCC(=O)Nc1ccsc1,-6.46
4,CCC(C)Oc1ccc(CNCCNC(C)=O)cc1Cl (centres undefined),-6.19
5,CCN1CCC(CC(=O)NCCc2nc(O)cc(O)n2)CC1,-0.635
6,O=C(NCC1CCS(=O)(=O)C1)N(Cc1ccncc1)C1CC1 (centres undefined),-5.47
7,CCC1(CC)CC(=O)N(CC(O)c2ccc(F)cc2)C1=O (centres undefined),8.69
8,CN(Cc1csc2ccccc12)C(=O)NC1CCS(=O)(=O)C1 (centres undefined),8.42
9,COc1ccccc1CN(Cc1nc(CC(C)C)no1)C1CC1,14.9
10,NCCc1cc(N2CCOCC2)nc(NC2CC2)n1,3.97
11,CC(=O)NCCNC(=O)c1cc(COc2ccccc2)[nH]n1,14.5
12,O=C1OCCN1Cc1nc(C2(c3ccc(F)cc3)CCOC2)no1 (centres undefined),8.23
13,NS(=O)(=O)c1ccc(N2CCN(CCCc3cn[nH]c3)CC2)cc1,-5.73
14,O=C(Nc1ccccn1)NC1CCN(c2ccccc2OC(F)F)C1 (centres undefined),-0.894
15,O=C1NCCN(Cc2cccnc2)C1CC(=O)N1CCc2n[nH]cc2C1 (centres undefined),-26.7
16,Cc1cc(C2CCCN(CC(=O)N3CCc4ccccc43)C2)n[nH]1 (centres undefined),-5.04
17,Cc1nc(COC(=O)c2cccnc2C)no1,3.04
18,Cc1nc[nH]c1CN1CCC(C2CCN(CCc3ccccc3)C2)CC1 (centres undefined),-0.168
19,O=C(Nc1ccncc1)NC1CCN(c2ccccc2OC(F)F)C1 (centres undefined),-0.97
20,CN(C)CCN(Cc1ccc(Cl)cc1)C(=O)c1ccn(C)c(=O)c1,6.12

row,Compound,Percent Effect [%]
1,CCN(CC)C(CNC(=O)c1ccc(-n2cncn2)cc1)c1ccsc1 (centres undefined),-4.43
2,CCC[C@@H]1CN(c2cncc(C(=O)N3CCOCC3)n2)C[C@H]1N(C)C,14.3
3,Cc1nc(NC(=O)c2c3c(nn2C2CCS(=O)(=O)C2)CCC3)sc1C (centres undefined),-4
4,COCc1c(Br)cccc1NC(=O)N(C)CCO,-5.13
5,COCCN1C[C@H]2CC[C@@H]1CN(C(=O)CCc1c(C)nn(C)c1C)C2,-4.69
6,CC(C)(C)c1cc(CNC(=O)c2cc(COc3ccccc3)[nH]n2)[nH]n1,17.9
7,CN1C(=O)c2ccc(C(=O)N(Cc3cnn(C)c3)C3CC3)cc2C1=O,11.4
8,COc1ccc(S(=O)(=O)C2CCN(C(=O)c3cc(C)cs3)CC2)cc1,2.13
9,CS(=O)(=O)NC(=O)c1ccn(-c2cccc(Br)c2)n1,2.69
10,CCN(CC)S(=O)(=O)NC1CCN(c2ccc(OC)cc2)CC1,9.49
11,CCNC(=O)c1ccc(NC2CCOC3(CCCC3)C2)nn1 (centres undefined),2.07
12,CCn1cnnc1CCNC(=O)c1ccc(Br)cc1F,-0.992
13,Nc1nccnc1C(=O)NC1CCN(Cc2ccccc2)C1 (centres undefined),7.89
14,COCCNC(=O)N1CCOCC1c1c(C)nn(C)c1C (centres undefined),-0.499
15,CN(C(=O)c1ccccn1)c1nnc(C2CCOC2)s1 (centres undefined),9.22
16,CCN1CCC(NC(=O)N(C)Cc2csc3ccccc23)CC1,-1.48
17,Cc1cc(C)cc(NCCC(=O)NCc2cccnc2N(C)C)c1,-2.62
18,CNC(=O)c1cn2cc(-c3ccccc3Cl)n(CC=C(C)C)c(=O)c2n1,3.23
19,Cc1ncsc1C(=O)OCCN1CCCc2ccccc21,8.19
